Assay results as given in the supplement of paper PMC10849652.
Of roughly 7,900 targets only a part is listed; those with a hit were picked by preference. About 0.6% of all pairs of compound and target were hits.

Legend:
Test in all cases: log2 fold change, soluble protein after heating vs DMSO (PISA); higher = thermal stabilisation; K562 cells, 10 uM, 30 min; active = over 0.2 and 3.5 SD of the protein, either way, in both replicates (recomputed)
[1] = compound: C1=CC=C(C=C1)[C@H](COC2=CC3=C(C=C2)NC(=O)N3)NC(=O)C4=CC=CN(C4=O)CC5=CC(=C(C=C5)F)F
Summary of the method: (§1)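 K562 cells (2×10^6 cells/mL) were treated with 10 μM compound for 30 min, and aliquots were heated for 3 min over 48°C-58°C. Pooled aliquots were extracted in PBS with 0.5% NP-40 at 4°C, and the supernatant after 21,000xg for 90 min was measured by TMTpro 16plex LC-MS/MS with channel sums equalised. Reported thermal stability, relative to control samples and from duplicates, is a log2 fold change.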

[2] = compound: CC1=C(SC2=C1C(=N[C@H](C3=NN=C(N32)C)CC(=O)N)C4=CC=C(C=C4)Cl)C
Summary of the method: as §1

[3] = compound: CC1=C2C(=CC=C1)N=C(N(C2=O)C3=CC=CC=C3C)CN4C=NC5=C(N=CN=C54)N
Summary of the method: as §1

[4] = compound: Cc1sc2c(c1C)C(c1ccc(Cl)cc1)=N[C@@H](CC(=O)OC(C)(C)C)c1nnc(C)n1-2
Summary of the method: as §1

[5] = compound: c1ccc([C@@H]2C[C@H]2NC2CCNCC2)cc1
Summary of the method: as §1

Measured: log2 fold change

EEF1B2 (UniProt P24534)
Sequence of UniProt P24534 (P24534 whole entry, looked up): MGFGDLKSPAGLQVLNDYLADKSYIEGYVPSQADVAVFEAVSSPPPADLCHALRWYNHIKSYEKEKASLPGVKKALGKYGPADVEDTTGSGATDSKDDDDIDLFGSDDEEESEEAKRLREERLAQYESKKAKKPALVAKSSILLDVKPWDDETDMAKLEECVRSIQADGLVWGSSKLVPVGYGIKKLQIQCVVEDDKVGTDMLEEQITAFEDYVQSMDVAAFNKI
inactive: [1] -0.037 | [2] -0.002 | [3] 0.036 | [4] 0.026 | [5] -0.034

DHX16 (UniProt O60231)
Sequence of UniProt O60231 (O60231 whole entry, looked up): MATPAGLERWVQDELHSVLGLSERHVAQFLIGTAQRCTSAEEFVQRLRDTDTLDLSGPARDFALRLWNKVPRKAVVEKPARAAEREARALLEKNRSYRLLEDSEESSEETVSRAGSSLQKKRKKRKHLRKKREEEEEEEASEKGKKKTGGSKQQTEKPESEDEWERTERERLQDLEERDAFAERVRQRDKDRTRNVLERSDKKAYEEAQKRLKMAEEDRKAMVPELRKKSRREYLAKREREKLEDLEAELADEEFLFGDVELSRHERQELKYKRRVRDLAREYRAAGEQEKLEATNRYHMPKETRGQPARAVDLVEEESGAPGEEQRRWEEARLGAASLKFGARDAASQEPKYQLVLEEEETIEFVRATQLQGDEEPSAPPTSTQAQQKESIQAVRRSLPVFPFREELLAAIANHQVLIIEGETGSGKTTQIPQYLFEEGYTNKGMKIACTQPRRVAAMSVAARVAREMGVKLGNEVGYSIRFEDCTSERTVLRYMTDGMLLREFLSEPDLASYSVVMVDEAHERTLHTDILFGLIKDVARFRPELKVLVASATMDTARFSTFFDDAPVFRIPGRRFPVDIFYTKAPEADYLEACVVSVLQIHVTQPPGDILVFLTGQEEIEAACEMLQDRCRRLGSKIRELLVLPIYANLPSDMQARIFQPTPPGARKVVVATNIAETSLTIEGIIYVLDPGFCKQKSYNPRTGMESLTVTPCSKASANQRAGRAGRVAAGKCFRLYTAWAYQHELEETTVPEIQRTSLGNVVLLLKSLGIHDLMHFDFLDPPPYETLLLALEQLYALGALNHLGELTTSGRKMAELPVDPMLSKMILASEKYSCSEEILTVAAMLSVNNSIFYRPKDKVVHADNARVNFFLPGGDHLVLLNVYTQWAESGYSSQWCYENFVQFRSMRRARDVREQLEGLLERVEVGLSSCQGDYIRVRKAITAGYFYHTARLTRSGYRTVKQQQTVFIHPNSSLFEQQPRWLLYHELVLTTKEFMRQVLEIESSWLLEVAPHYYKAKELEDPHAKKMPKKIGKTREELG
inactive: [1] -0.024 | [2] 0.007 | [3] 0.059 | [4] -0.003 | [5] 0.017

DNAH5 (UniProt Q8TE73)
inactive: [1] 0.074 | [2] 0.023 | [3] 0.08 | [4] 0.139 | [5] 0.062
